Holding throughout (experiment): PBM; 200 nM protein, PBS
Conditions in all cases: dsDNA, one strand shown

Assay [1] concerns the target T1, SIX6 (Homo sapiens, UniProt O95475 114-200, L167I).
T1 sequence: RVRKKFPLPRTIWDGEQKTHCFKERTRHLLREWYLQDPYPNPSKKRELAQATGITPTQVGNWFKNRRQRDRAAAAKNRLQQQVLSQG

Assay [2] addresses T2, SIX6 (Homo sapiens, UniProt O95475 114-200, T139Q).
T2 sequence: T1 sequence with T26Q, I54L

Assay [3] addresses T3, SIX6 (Homo sapiens, UniProt O95475 114-200, L167V).
T3 sequence: T1 sequence with I54V

Assay [4] has as its target T4, SIX6 (Homo sapiens, UniProt O95475 114-200, T165I).
T4 sequence: T1 sequence with T52I, I54L

In assay [5] the target is HOXA4 (Homo sapiens, UniProt Q00056 201-287, W262R).
The target in assay [6] is PRRX1 (Homo sapiens, UniProt P54821 80-166, F113S).
The target of assay [7] is HOXA4 (Homo sapiens, UniProt Q00056 201-287, R217L).
The target in assay [8] is HOXA4 (Homo sapiens, UniProt Q00056 201-287).
In assay [9] the target is HOXA4 (Homo sapiens, UniProt Q00056 201-287, W262F).
Assay [10] has as its target PRRX1 (Homo sapiens, UniProt P54821 80-166).
In assay [11] the target is HOXC9 (Homo sapiens, UniProt P31274 178-260, K195R).
For assay [12], the target named is HOXC9 (Homo sapiens, UniProt P31274 178-260).
Assay [13] concerns the target ALX3 (Homo sapiens, UniProt O95076 139-225, N203Q).
The target in assay [14] is HOXC9 (Homo sapiens, UniProt P31274 178-260, R193K).
Assay [15] deals with ALX3 (Homo sapiens, UniProt O95076 139-225).
Assay [16] has as its target ALX3 (Homo sapiens, UniProt O95076 139-225, L168Q).
Assay [17] concerns the target HOXC9 (Homo sapiens, UniProt P31274 178-260, R222W).
Assay [18] has as its target ALX3 (Homo sapiens, UniProt O95076 139-225, L168V).
In assay [19] the target is ALX3 (Homo sapiens, UniProt O95076 139-225, N203S).
The target in assay [20] is HOXC10 (Homo sapiens, UniProt Q9NYD6 254-340).
Assay [21] deals with HOXA2 (Homo sapiens, UniProt O43364 129-215, R185T).
For assay [22], the target named is HOXA2 (Homo sapiens, UniProt O43364 129-215, R185K).
In assay [23] the target is HOXC10 (Homo sapiens, UniProt Q9NYD6 254-340, K271E).
Assay [24] deals with HOXA2 (Homo sapiens, UniProt O43364 129-215, Y150S).
The target in assay [25] is HOXA2 (Homo sapiens, UniProt O43364 129-215).
Assay [26] deals with T5, NKX2-6 (Homo sapiens, UniProt A6NCS4 118-204).
T5 sequence: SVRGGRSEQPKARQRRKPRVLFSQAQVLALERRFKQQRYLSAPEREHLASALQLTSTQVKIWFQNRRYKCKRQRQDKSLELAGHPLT

The target of assay [27] is T6, NKX2-6 (Homo sapiens, UniProt A6NCS4 118-204, F151L).
T6 sequence: T5 sequence with F34L

In assay [28] the target is ALX4 (Homo sapiens, UniProt Q9H161 200-286).
Assay [29] deals with ALX4 (Homo sapiens, UniProt Q9H161 200-286, Q225E).

Numbering of substitutions follows the chain as printed.

HOXA4 (Homo sapiens, UniProt Q00056 201-287), sequence (Q00056 201-287): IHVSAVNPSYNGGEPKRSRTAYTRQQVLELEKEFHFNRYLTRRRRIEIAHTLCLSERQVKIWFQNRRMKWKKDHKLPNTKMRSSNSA
HOXA4 (Homo sapiens, UniProt Q00056 201-287, R217L), sequence (Q00056 201-287 R217L): as the sequence (Q00056 201-287) above, with R17L counted along it
HOXA4 (Homo sapiens, UniProt Q00056 201-287, W262F), sequence (Q00056 201-287 W262F): as the sequence (Q00056 201-287) above, with W62F counted along it
HOXA4 (Homo sapiens, UniProt Q00056 201-287, W262R), sequence (Q00056 201-287 W262R): as the sequence (Q00056 201-287) above, with W62R counted along it
PRRX1 (Homo sapiens, UniProt P54821 80-166), sequence (P54821 80-166): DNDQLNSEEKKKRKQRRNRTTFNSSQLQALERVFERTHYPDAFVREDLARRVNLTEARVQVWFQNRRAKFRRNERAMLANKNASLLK
PRRX1 (Homo sapiens, UniProt P54821 80-166, F113S), sequence (P54821 80-166 F113S): as the sequence (P54821 80-166) above, with F34S counted along it
HOXC9 (Homo sapiens, UniProt P31274 178-260), sequence (P31274 178-260): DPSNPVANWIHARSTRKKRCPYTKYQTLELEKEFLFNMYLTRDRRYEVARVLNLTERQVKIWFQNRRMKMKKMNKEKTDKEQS
HOXA2 (Homo sapiens, UniProt O43364 129-215), sequence (O43364 129-215): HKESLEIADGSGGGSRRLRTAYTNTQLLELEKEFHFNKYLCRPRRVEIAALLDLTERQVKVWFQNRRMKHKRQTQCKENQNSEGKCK
HOXC10 (Homo sapiens, UniProt Q9NYD6 254-340), sequence (Q9NYD6 254-340): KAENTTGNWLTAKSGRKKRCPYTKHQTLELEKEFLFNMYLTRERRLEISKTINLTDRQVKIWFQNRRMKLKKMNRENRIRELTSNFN
HOXA2 (Homo sapiens, UniProt O43364 129-215, R185K), sequence (O43364 129-215 R185K): as the sequence (O43364 129-215) above, with R57K counted along it
HOXC10 (Homo sapiens, UniProt Q9NYD6 254-340, K271E), sequence (Q9NYD6 254-340 K271E): as the sequence (Q9NYD6 254-340) above, with K18E counted along it
HOXC9 (Homo sapiens, UniProt P31274 178-260, K195R), sequence (P31274 178-260 K195R): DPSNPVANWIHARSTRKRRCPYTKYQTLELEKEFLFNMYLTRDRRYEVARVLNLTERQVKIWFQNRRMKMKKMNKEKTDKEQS
HOXA2 (Homo sapiens, UniProt O43364 129-215, R185T), sequence (O43364 129-215 R185T): as the sequence (O43364 129-215) above, with R57T counted along it
HOXA2 (Homo sapiens, UniProt O43364 129-215, Y150S), sequence (O43364 129-215 Y150S): as the sequence (O43364 129-215) above, with Y22S counted along it
HOXC9 (Homo sapiens, UniProt P31274 178-260, R193K), sequence (P31274 178-260 R193K): as the sequence (P31274 178-260) above, with R16K counted along it
HOXC9 (Homo sapiens, UniProt P31274 178-260, R222W), sequence (P31274 178-260 R222W): as the sequence (P31274 178-260) above, with R45W counted along it
ALX3 (Homo sapiens, UniProt O95076 139-225, L168V), sequence (O95076 139-225 L168V): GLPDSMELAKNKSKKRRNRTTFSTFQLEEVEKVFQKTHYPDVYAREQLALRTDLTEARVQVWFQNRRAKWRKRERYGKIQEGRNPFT
ALX3 (Homo sapiens, UniProt O95076 139-225, L168Q), sequence (O95076 139-225 L168Q): as the sequence (O95076 139-225 L168V) above, with V30Q counted along it
ALX4 (Homo sapiens, UniProt Q9H161 200-286), sequence (Q9H161 200-286): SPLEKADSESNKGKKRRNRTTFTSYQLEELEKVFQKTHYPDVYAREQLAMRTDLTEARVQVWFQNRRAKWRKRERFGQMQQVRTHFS
ALX3 (Homo sapiens, UniProt O95076 139-225, N203Q), sequence (O95076 139-225 N203Q): as the sequence (O95076 139-225 L168V) above, with V30L, N65Q counted along it
ALX4 (Homo sapiens, UniProt Q9H161 200-286, Q225E), sequence (Q9H161 200-286 Q225E): as the sequence (Q9H161 200-286) above, with Q26E counted along it
ALX3 (Homo sapiens, UniProt O95076 139-225, N203S), sequence (O95076 139-225 N203S): as the sequence (O95076 139-225 L168V) above, with V30L, N65S counted along it
ALX3 (Homo sapiens, UniProt O95076 139-225), sequence (O95076 139-225): as the sequence (O95076 139-225 L168V) above, with V30L counted along it

As for AGGGATCA, the binding signal in assay [1] is 11.1 upbm affinity estimate (log intensity, higher = more binding, comparable within an allelic series); in assay [2], 11.1 upbm affinity estimate (log intensity, higher = more binding, comparable within an allelic series).
Consider AGATGATA, for which the binding signal in assay [1] is 11.1 upbm affinity estimate (log intensity, higher = more binding, comparable within an allelic series); in [3], 10.9 upbm affinity estimate (log intensity, higher = more binding, comparable within an allelic series); in assay [4], 10.9 upbm affinity estimate (log intensity, higher = more binding, comparable within an allelic series).
Turning to GGGGGAAC, the binding signal was 9.66 upbm affinity estimate (log intensity, higher = more binding, comparable within an allelic series) in assay [5]; 9.45 upbm affinity estimate (log intensity, higher = more binding, comparable within an allelic series) in [6]; 9.7 upbm affinity estimate (log intensity, higher = more binding, comparable within an allelic series) in assay [7]; 9.72 upbm affinity estimate (log intensity, higher = more binding, comparable within an allelic series) in assay [8]; 9.64 upbm affinity estimate (log intensity, higher = more binding, comparable within an allelic series) in assay [9]; 9.62 upbm affinity estimate (log intensity, higher = more binding, comparable within an allelic series) in assay [10].
For the sequence AGCCACGG, the binding signal is 9.87 upbm affinity estimate (log intensity, higher = more binding, comparable within an allelic series) in assay [5]; 9.64 upbm affinity estimate (log intensity, higher = more binding, comparable within an allelic series) in [11]; 9.72 upbm affinity estimate (log intensity, higher = more binding, comparable within an allelic series) in assay [7]; 9.71 upbm affinity estimate (log intensity, higher = more binding, comparable within an allelic series) in assay [12]; 7.72 upbm affinity estimate (log intensity, higher = more binding, comparable within an allelic series) in [13]; 9.61 upbm affinity estimate (log intensity, higher = more binding, comparable within an allelic series) in assay [14]. The binding signal in assay [8] is 9.87 upbm affinity estimate (log intensity, higher = more binding, comparable within an allelic series); in assay [15] it was 7.83 upbm affinity estimate (log intensity, higher = more binding, comparable within an allelic series); in [16] it was 7.8 upbm affinity estimate (log intensity, higher = more binding, comparable within an allelic series); in assay [17], 9.71 upbm affinity estimate (log intensity, higher = more binding, comparable within an allelic series); in [18], 7.72 upbm affinity estimate (log intensity, higher = more binding, comparable within an allelic series); in assay [9], 9.91 upbm affinity estimate (log intensity, higher = more binding, comparable within an allelic series). The binding signal in [19] was 7.74 upbm affinity estimate (log intensity, higher = more binding, comparable within an allelic series).
As for CAGGCTTC, the binding signal in [5] was 9.89 upbm affinity estimate (log intensity, higher = more binding, comparable within an allelic series); in [11], 9.38 upbm affinity estimate (log intensity, higher = more binding, comparable within an allelic series); in assay [20], 9.9 upbm affinity estimate (log intensity, higher = more binding, comparable within an allelic series); in [6], 9.37 upbm affinity estimate (log intensity, higher = more binding, comparable within an allelic series); in [21] it was 7.14 upbm affinity estimate (log intensity, higher = more binding, comparable within an allelic series); in assay [7], 9.71 upbm affinity estimate (log intensity, higher = more binding, comparable within an allelic series). Further, the binding signal in [12] was 9.43 upbm affinity estimate (log intensity, higher = more binding, comparable within an allelic series); in [14], 9.37 upbm affinity estimate (log intensity, higher = more binding, comparable within an allelic series); in assay [22], 10.5 upbm affinity estimate (log intensity, higher = more binding, comparable within an allelic series); in assay [8], 9.69 upbm affinity estimate (log intensity, higher = more binding, comparable within an allelic series); in assay [23], 9.96 upbm affinity estimate (log intensity, higher = more binding, comparable within an allelic series); in assay [17], 9.74 upbm affinity estimate (log intensity, higher = more binding, comparable within an allelic series). The binding signal in [24] was 10.4 upbm affinity estimate (log intensity, higher = more binding, comparable within an allelic series); in [9], 9.89 upbm affinity estimate (log intensity, higher = more binding, comparable within an allelic series); in assay [10] it was 9.5 upbm affinity estimate (log intensity, higher = more binding, comparable within an allelic series); in assay [25], 7.25 upbm affinity estimate (log intensity, higher = more binding, comparable within an allelic series).
As to GCCCCGAC, the binding signal is 9.84 upbm affinity estimate (log intensity, higher = more binding, comparable within an allelic series) in assay [5]; 10.1 upbm affinity estimate (log intensity, higher = more binding, comparable within an allelic series) in assay [20]; 9.25 upbm affinity estimate (log intensity, higher = more binding, comparable within an allelic series) in assay [6]; 7.21 upbm affinity estimate (log intensity, higher = more binding, comparable within an allelic series) in [21]; 9.94 upbm affinity estimate (log intensity, higher = more binding, comparable within an allelic series) in assay [7]; 9.63 upbm affinity estimate (log intensity, higher = more binding, comparable within an allelic series) in assay [26]. The binding signal is 10.4 upbm affinity estimate (log intensity, higher = more binding, comparable within an allelic series) in assay [22]; 9.87 upbm affinity estimate (log intensity, higher = more binding, comparable within an allelic series) in assay [8]; 10.1 upbm affinity estimate (log intensity, higher = more binding, comparable within an allelic series) in assay [23]; 9.35 upbm affinity estimate (log intensity, higher = more binding, comparable within an allelic series) in assay [27]; 10.5 upbm affinity estimate (log intensity, higher = more binding, comparable within an allelic series) in assay [24]; 10.1 upbm affinity estimate (log intensity, higher = more binding, comparable within an allelic series) in [9]. For the same sequence, the binding signal in assay [10] is 9.52 upbm affinity estimate (log intensity, higher = more binding, comparable within an allelic series); in assay [25], 7.3 upbm affinity estimate (log intensity, higher = more binding, comparable within an allelic series).
As for CCGAAGGC, the binding signal was 9.78 upbm affinity estimate (log intensity, higher = more binding, comparable within an allelic series) in assay [5]; 8.05 upbm affinity estimate (log intensity, higher = more binding, comparable within an allelic series) in assay [28]; 8.35 upbm affinity estimate (log intensity, higher = more binding, comparable within an allelic series) in assay [29]; 9.88 upbm affinity estimate (log intensity, higher = more binding, comparable within an allelic series) in [7]; 9.96 upbm affinity estimate (log intensity, higher = more binding, comparable within an allelic series) in [8]; 9.89 upbm affinity estimate (log intensity, higher = more binding, comparable within an allelic series) in assay [9].

The values above are taken from PMC11006913.
